# Calls of active or inactive are those of the source. The calls were made as follows: active = hit-call score of the fitted dose curve at least 0.9, where 1 is the maximum; inactive = score below 0.9.
# Experiment: ATG_CMV_CIS: Attagene CIS-FACTORIAL HepG2 Assay for human CMV (Internal Marker) (AID 2282928);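 also: endpoint acts as a background internal control marker rather than a target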
# Settings: HepG2 CMV promoter reporter, transcription factor profiling; actives raise or lower the signal
# Protocol: ATG_CIS is a cell-based, multiplexed-readout assay that uses HepG2, a human liver cell line, with measurements taken at 24 hours after chemical dosing in a 24-well plate.ATG_CMV_CIS is one of 52 assay component(s) measured or calculated from the ATG_CIS assay. It is designed to make measurements of mRNA induction, a form of inducible reporter, as detected with fluorescence intensity signals by Reverse transcription polymerase chain reaction (RT-PCR) and Capillary electrophoresis technology.Data from the assay component ATG_CMV_CIS was analyzed into 1 assay endpoint. This assay endpoint, ATG_CMV_CIS, was analyzed with bidirectional fitting relative to DMSO as the negative control and baseline of activity. Using a type of inducible reporter, measures of mRNA for gain or loss-of-signal activity can be used to understand the background control at the transcription factor-level as they relate to the gene . Furthermore, this assay endpoint can be referred to as a secondary readout, because this assay has produced multiple assay endpoints where this one serves a background control function. To generalize the intended target to other relatable targets, this assay endpoint is annotated to the background measurement intended target family, where the subfamily is internal marker.
# Human liver HepG2 cells are transiently transfected with multiple reporter transcription units (MRTUs) in 6-well plates using FuGene 6 reagent (Roche; 3 ml FuGene/1 mg DNA). The MRTU constructs are regulated by a cis-regulating element (promoter). […] A major difference between the CIS and TRANS system is that in CIS activities of endogenous TFs are measured, whereas the TRANS assay evaluates changes in activities of exogenous, chimeric NR-Gal4 proteins. […] At the end of 24 hour incubation, total RNA was isolated using TriZol reagent (Invitrogen). The isolated RNA is then reverse-transcribed using oligo(dT) primer and Mo-MLV reverse transcriptase (Invitrogen) with DNAse I (Ambion) treatment for 30 min. The one-tenth of the produced cDNA was amplified by PCR using Taq DNA polymerase (Invitrogen) and two reporter sequence-specific primers. The PCR products were fluorescently labeled by primer extension with 6-arboxyfluorescein (6-FAM) 5'-labeled reporter sequence-specific primer (2 min at 95 C, 20 s at 68 C and 10 min at 72 C) and these products were digested with 5U of HpaI (New England Biolabs) for 2h at 37 C. The fragments were purified using Qiaquick PCR columns (Qiagen), analyzed on an ABI 3130xL genetic analyzer (Applied Biosystems) with peak positions identified by using a set of X-rhodamine (ROX)-labeled MapMarker1000 molecular weight standards (BioVentures). The raw capillary electrophoresis data was processed using Attagraph software (Attagene).
Structure (SMILES),outcome,AC50
CCCCCCOC(=O)c1ccccc1,inactive,
C=CC(=O)OCC(F)(F)C(F)(F)C(F)(F)C(F)(F)C(F)(F)C(F)(F)C(F)(F)F,inactive,
OCCCC(F)(F)C(F)(F)C(F)(F)F,inactive,
CCO[Si](CCC(F)(F)C(F)(F)C(F)(F)C(F)(F)C(F)(F)C(F)(F)F)(OCC)OCC,inactive,
N=C(N)C(F)(F)C(F)(F)C(F)(F)C(F)(F)C(F)(F)C(F)(F)C(F)(F)F,inactive,
Nc1ccc(Oc2cccc(Oc3ccc(N)cc3)c2)cc1,,45.1 µM (active)
COC(=O)C1CCC(C(=O)OC)CC1 (stereo not given),inactive,
C=CC(F)(F)C(F)(F)C(F)(F)C(F)(F)C(F)(F)C(F)(F)C(F)(F)C(F)(F)F,inactive,
c1ccc(-c2ccccc2-c2ccccc2)cc1,,29.8 µM (active)
CCCCNc1ccccc1,inactive,
CS(C)(=O)=O,inactive,
COC(OC(C)=O)c1ccccc1 (stereo not given),inactive,
OC[C@@H](O)[C@@H](O)[C@H](O)[C@@H](O)CO,inactive,
FC(F)(F)C(F)(F)C(F)(F)CI,inactive,
CCCCCCOC(=O)c1ccccc1O,inactive,
C=CC(F)(F)C(F)(F)C(F)(F)C(F)(F)C(F)(F)C(F)(F)C(F)(F)C(F)(F)C=C,inactive,
c1ccc(B(c2ccccc2)c2ccccc2)cc1,,71 µM (active)
O=C(O)C(F)(F)C(F)(F)C(F)(F)C(F)(F)F,inactive,
C#C[C@]1(O)CC[C@H]2[C@@H]3CCc4cc(OC)ccc4[C@H]3CC[C@@]21C,,48.2 µM (active)
O=C(O)C(F)(F)C(F)(F)C(F)(F)C(F)(F)C(F)(F)C(F)(F)C(F)(F)C(F)(F)C(F)(F)C(F)(F)C(F)(F)C(F)(F)F,inactive,

Structure (SMILES),outcome,AC50
O=C(O)C(F)(F)C(F)(F)F,inactive,
CCCCCCCCC(F)(F)C(F)(F)C(F)(F)C(F)(F)C(F)(F)C(F)(F)F,inactive,
CCCCCC=O,inactive,
FC(F)(F)C(F)(F)C(F)(F)C(F)(F)CCI,inactive,
CCCCCCCOC(=O)c1ccccc1C(=O)OCCCCCCC,inactive,
C=CC/C=C/C/C=C/C/C=C/C,inactive,
FC(F)(F)C(F)(F)C(F)(F)C(F)(F)C(F)(F)C(F)(F)CC1CO1 (stereo not given),inactive,
CC(C)c1ccccc1N,inactive,
[Co],inactive,
FC(F)(F)C(F)(F)C(F)(F)C(F)(F)C(F)(F)C(F)(F)C(F)(F)Br,inactive,
O=S(=O)(O)C(F)(F)C(F)(F)C(F)(F)C(F)(F)C(F)(F)C(F)(F)C(F)(F)F,inactive,
CCC(=O)OCCc1ccccc1,inactive,
CCCCOc1ccc(N)cc1,inactive,
O=C(O)C(F)(OC(F)(F)C(F)(OC(F)(F)C(F)(OC(F)(F)C(F)(F)C(F)(F)F)C(F)(F)F)C(F)(F)F)C(F)(F)F (stereo not given),inactive,
O=C(CC(=O)C(F)(F)C(F)(F)F)C(F)(F)F,inactive,
CCCCCCS,inactive,
O=C(C=Cc1ccccc1)OCC=Cc1ccccc1,inactive,
OCCCC(F)(F)C(F)(F)C(F)(F)C(F)(F)C(F)(F)C(F)(F)C(F)(F)F,inactive,
CC(=O)Nc1ccc(N=Nc2cc(C)ccc2O)cc1,inactive,
C1COCCN1,inactive,

# — PubChem BioAssay (EPA / NIEHS)
